# Assay results reported in ChEMBL document CHEMBL2218924, “A broad activity screen in support of a chemogenomic map for kinase signalling research and drug discovery” (Biochem J, 2013).
# How the values were obtained:
# [1] = target: Tyrosine-protein kinase SYK (Homo sapiens) (UniProt P43405); settings: at 10 µM
# [2] = target: T1, Mitogen-activated protein kinase kinase kinase 7 (Homo sapiens) (UniProt O43318); settings: at 1 µM
# T1 sequence (whole entry): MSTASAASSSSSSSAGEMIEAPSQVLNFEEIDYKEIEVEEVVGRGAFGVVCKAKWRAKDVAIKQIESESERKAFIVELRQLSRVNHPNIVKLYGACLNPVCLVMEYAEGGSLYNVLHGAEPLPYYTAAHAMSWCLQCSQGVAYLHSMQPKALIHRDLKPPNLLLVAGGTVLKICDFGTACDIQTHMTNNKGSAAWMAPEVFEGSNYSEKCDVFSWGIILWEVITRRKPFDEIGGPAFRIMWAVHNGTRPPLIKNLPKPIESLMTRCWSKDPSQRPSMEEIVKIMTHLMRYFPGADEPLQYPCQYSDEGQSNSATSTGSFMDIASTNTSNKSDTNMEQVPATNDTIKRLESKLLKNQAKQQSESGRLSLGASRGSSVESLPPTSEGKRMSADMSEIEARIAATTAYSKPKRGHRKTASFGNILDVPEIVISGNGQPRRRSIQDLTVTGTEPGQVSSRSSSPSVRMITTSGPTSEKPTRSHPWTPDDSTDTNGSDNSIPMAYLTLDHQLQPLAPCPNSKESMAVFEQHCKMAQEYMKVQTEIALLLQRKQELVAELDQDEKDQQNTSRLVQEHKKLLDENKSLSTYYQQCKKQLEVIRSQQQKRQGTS
# [3] = target: T1, Mitogen-activated protein kinase kinase kinase 7 (Homo sapiens); settings: at 10 µM
# [4] = target: T2, Serine/threonine-protein kinase TAO1 (Homo sapiens) (UniProt Q7L7X3); settings: at 1 µM
# T2 sequence (whole entry): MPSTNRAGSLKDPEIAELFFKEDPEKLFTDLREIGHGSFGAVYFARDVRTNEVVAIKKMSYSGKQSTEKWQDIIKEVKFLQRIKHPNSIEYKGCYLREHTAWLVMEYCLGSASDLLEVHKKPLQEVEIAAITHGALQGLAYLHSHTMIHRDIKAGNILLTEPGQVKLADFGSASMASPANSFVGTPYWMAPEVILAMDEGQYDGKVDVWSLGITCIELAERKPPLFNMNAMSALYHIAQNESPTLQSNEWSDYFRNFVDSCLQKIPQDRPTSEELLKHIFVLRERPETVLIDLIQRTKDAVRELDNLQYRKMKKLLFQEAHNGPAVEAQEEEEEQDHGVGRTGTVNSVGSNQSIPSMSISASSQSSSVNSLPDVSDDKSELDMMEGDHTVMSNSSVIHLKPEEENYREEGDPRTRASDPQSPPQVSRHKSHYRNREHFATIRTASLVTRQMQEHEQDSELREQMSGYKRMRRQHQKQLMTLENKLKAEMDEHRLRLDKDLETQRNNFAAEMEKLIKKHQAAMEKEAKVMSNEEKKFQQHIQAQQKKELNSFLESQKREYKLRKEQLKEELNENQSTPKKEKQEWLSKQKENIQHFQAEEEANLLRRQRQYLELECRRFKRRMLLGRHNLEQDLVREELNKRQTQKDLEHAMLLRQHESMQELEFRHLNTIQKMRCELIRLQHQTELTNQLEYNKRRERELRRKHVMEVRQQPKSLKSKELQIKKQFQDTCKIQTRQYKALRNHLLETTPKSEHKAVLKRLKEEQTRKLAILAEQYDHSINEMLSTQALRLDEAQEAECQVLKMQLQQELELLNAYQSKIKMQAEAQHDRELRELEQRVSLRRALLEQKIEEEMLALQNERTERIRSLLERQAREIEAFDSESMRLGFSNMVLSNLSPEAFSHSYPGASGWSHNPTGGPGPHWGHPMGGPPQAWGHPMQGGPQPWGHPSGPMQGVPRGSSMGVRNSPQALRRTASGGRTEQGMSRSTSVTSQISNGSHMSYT
# [5] = target: T2, Serine/threonine-protein kinase TAO1 (Homo sapiens); settings: at 10 µM
# [6] = target: T3, Serine/threonine-protein kinase TAO3 (Homo sapiens) (UniProt Q9H2K8); settings: at 1 µM
# T3 sequence (whole entry): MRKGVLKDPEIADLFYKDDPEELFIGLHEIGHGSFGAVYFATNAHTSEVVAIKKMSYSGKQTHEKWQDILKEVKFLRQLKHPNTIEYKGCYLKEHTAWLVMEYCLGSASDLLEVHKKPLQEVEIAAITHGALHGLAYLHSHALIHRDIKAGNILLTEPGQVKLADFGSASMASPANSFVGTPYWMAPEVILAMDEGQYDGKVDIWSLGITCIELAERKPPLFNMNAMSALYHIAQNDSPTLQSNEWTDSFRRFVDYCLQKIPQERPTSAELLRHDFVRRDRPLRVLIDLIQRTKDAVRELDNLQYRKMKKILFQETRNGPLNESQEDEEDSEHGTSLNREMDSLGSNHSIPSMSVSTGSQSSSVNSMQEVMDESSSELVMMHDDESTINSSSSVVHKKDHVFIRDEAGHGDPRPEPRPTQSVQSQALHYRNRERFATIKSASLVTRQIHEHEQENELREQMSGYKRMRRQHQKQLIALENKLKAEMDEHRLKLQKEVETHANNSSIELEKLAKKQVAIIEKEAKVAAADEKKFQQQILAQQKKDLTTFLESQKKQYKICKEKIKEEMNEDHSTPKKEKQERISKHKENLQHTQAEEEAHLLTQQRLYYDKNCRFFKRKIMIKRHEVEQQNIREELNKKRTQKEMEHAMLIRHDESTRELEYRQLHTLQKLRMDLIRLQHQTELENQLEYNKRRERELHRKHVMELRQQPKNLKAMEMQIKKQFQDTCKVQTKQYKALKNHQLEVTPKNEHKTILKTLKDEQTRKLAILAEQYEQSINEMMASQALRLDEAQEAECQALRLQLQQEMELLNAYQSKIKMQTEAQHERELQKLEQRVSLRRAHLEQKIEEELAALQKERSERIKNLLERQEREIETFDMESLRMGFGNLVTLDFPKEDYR
# [7] = target: T3, Serine/threonine-protein kinase TAO3 (Homo sapiens); settings: at 10 µM
# [8] = target: T4, Serine/threonine-protein kinase TBK1 (Homo sapiens) (UniProt Q9UHD2); settings: at 1 µM
# T4 sequence (whole entry): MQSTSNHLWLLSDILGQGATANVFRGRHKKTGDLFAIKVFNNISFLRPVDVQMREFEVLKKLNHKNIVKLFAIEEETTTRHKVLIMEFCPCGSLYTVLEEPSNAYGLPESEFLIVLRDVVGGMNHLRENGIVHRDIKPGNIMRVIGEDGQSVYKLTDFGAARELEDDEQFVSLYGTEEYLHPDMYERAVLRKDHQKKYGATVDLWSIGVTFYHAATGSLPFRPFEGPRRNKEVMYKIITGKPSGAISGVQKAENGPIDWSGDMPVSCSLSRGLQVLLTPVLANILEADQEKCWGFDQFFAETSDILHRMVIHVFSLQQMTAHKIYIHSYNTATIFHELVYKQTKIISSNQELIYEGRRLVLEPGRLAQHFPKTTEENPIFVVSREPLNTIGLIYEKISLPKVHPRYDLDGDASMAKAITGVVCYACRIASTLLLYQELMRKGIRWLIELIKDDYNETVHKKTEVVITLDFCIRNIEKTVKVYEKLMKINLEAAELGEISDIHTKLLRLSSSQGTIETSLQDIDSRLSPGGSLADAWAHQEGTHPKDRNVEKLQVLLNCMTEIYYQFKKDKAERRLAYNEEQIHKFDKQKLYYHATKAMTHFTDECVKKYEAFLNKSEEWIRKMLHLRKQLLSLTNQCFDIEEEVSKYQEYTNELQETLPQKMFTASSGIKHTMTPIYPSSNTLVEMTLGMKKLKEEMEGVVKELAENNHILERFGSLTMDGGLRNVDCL
# [9] = target: T4, Serine/threonine-protein kinase TBK1 (Homo sapiens); settings: at 10 µM
# [10] = target: T5, Inhibitor of nuclear factor kappa-B kinase subunit alpha (Homo sapiens) (UniProt O15111); settings: at 1 µM
# T5 sequence (whole entry): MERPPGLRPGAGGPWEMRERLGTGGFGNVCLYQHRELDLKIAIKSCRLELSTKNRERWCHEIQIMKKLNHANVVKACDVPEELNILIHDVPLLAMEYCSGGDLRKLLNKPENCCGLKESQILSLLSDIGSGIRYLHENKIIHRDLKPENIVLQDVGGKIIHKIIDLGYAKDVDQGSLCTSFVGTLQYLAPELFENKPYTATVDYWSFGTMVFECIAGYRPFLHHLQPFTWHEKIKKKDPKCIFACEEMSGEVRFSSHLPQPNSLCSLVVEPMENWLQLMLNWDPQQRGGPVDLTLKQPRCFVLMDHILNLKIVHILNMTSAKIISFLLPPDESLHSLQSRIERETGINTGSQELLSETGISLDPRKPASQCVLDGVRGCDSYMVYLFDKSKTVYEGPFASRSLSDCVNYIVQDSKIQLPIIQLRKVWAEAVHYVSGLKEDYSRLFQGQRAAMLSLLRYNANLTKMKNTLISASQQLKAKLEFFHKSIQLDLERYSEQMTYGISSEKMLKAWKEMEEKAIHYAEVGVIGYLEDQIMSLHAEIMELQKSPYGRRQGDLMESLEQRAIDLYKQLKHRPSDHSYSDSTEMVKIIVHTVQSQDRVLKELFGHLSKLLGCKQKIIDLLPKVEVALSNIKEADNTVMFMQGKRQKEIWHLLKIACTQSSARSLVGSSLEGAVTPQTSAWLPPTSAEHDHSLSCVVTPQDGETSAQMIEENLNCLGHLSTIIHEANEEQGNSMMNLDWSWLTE
# [11] = target: T5, Inhibitor of nuclear factor kappa-B kinase subunit alpha (Homo sapiens); settings: at 10 µM
# [12] = target: Insulin receptor (Homo sapiens) (UniProt P06213); settings: at 1 µM
# Chain of Insulin receptor (Homo sapiens) (P06213 28-758 limits assumed): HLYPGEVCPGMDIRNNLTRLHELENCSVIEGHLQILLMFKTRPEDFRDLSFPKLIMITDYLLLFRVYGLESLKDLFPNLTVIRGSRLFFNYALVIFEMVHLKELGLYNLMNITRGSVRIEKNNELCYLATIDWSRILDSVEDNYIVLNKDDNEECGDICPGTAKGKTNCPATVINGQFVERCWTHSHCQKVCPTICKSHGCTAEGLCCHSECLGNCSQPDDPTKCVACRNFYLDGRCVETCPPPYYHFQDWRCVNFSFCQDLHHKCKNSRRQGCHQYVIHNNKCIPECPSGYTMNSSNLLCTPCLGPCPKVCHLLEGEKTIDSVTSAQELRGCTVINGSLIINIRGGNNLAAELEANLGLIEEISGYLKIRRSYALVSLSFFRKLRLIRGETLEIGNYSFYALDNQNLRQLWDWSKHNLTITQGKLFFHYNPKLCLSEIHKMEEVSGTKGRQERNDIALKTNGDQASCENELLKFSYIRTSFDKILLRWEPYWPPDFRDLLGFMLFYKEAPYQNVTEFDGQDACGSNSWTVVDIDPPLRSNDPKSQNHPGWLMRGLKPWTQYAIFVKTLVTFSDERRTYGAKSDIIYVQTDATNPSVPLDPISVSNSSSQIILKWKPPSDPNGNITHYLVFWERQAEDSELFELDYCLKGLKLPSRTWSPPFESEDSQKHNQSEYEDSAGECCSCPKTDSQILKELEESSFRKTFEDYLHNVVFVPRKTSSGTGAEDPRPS
# Chain of Insulin receptor (Homo sapiens) (P06213 763-1382 limits assumed): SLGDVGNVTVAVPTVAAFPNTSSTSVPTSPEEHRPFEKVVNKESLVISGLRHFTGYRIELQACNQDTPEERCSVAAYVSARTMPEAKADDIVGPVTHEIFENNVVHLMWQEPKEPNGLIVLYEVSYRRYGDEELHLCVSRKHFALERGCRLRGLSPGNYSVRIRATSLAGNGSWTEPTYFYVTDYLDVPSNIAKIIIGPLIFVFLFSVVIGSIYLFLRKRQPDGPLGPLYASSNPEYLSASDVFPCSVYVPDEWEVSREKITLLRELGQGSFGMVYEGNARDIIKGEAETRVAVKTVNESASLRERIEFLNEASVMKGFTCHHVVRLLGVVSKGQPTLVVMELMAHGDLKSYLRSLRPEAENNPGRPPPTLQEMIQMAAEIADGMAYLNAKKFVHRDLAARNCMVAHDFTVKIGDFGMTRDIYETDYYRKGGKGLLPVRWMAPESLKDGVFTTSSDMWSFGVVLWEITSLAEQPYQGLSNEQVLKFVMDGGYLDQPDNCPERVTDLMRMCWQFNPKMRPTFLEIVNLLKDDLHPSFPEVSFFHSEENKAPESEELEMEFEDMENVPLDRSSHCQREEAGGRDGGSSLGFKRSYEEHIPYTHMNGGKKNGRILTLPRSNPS
# [13] = target: T6, Inhibitor of nuclear factor kappa-B kinase subunit beta (Homo sapiens) (UniProt O14920); settings: at 1 µM
# T6 sequence (whole entry): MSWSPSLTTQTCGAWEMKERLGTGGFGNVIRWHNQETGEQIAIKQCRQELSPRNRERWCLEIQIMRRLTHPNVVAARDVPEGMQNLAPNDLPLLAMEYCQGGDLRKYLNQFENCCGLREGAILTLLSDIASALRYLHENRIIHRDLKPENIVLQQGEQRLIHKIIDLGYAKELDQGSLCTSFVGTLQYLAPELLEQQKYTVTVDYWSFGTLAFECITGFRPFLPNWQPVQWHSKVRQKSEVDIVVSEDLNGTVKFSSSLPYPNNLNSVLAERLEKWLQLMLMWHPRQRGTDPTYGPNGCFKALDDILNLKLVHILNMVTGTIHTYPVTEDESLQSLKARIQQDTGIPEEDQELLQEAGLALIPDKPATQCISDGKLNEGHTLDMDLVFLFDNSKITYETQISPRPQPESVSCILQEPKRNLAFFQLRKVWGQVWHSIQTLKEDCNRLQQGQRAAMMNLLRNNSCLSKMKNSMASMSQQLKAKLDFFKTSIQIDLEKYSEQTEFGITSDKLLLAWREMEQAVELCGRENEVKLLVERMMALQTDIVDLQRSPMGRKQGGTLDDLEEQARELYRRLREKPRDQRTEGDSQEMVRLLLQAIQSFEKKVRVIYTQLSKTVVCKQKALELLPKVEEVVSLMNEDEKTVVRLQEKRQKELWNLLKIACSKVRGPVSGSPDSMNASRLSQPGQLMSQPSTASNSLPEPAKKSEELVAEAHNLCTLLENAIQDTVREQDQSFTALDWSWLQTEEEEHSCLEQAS
# [14] = target: T6, Inhibitor of nuclear factor kappa-B kinase subunit beta (Homo sapiens); settings: at 10 µM
Structure (SMILES),residual activity [1] [%],residual activity [2] [%],residual activity [3] [%],residual activity [4] [%],residual activity [5] [%],residual activity [6] [%],residual activity [7] [%],residual activity [8] [%],residual activity [9] [%],residual activity [10] [%],residual activity [11] [%],residual activity [12] [%],residual activity [13] [%],residual activity [14] [%]
NCCNc1ncc(C(N)=O)c(Nc2cccc(C(F)(F)F)c2)n1,0,78,25,78,28,73,32,79,54,104,66,115,–,–
COc1ccc(-c2cnc3c(-c4ccsc4)cnn3c2)cc1,95,99,97,97,97,–,–,97,85,91,90,91,100,95
